Data taken from PubChem BioAssay (NCATS).
Inconclusive results are not listed. Activity calls are given as the source filed them. Unless noted, the call rests on the fitted dose curve; in most records, active means well fitted curve in the direction sought with a large enough effect; inconclusive means small, poorly fitted or top-dose-only effect, or another doubt; inactive means no such curve, though single readings can be large; an effect the other way counts as inactive or inconclusive.

Experiments:
Furin (Homo sapiens) = Furin (Homo sapiens) (UniProt P09958); experiment: Furin counterscreen qHTS for Zika virus inhibitors (AID 1347149);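 further: purified recombinant full-length human furin enzyme at 5 nM; fluorescence gain from furin cutting a BOC-RVRR-AMC peptide substrate over 15 min; top concentration of the series differs between compounds; plate controls were no-inhibitor control for no effect and no-enzyme control for full effect; nearly all actives have a fitted effect of over 70% in size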
Outline: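 Fluorogenic cleavage of BOC-RVRR-AMC (2 microM final, Km ~15 µM) was monitored (ex 340, em 450 nm) at 37C after 15 min RT preincubation of 5 nM furin with compounds in HEPES pH 7.0 buffer with CaCl2 and Triton X-100. Percent inhibition was fitted to a 4-parameter Hill curve.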

[1] = Confirmatory screen GU Rhodamine qHTS for Zika virus inhibitors qHTS (AID 1347157); further: nearly all actives have a fitted effect of over 70% in size; further: potency means the concentration at half of the fitted maximal effect
Outline: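 Compounds, tested up to 114 microM, were incubated for 15 minutes with 25 nM unlinked NS2B-NS3 protease at pH 8.0. Cleavage of 1.5 microM Rhodamine110 substrate was then followed by fluorescence for 15 minutes.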

[2] = Confirmatory screen NINDS Rhodamine qHTS for Zika virus inhibitors (AID 1347161); further: nearly all actives have a fitted effect of over 60% in size; further: potency means the concentration at half of the fitted maximal effect
Outline: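 Rhodamine110-peptide cleavage (1.5 µM substrate) by 25 nM linked NS2B-NS3 enzyme at pH 8.0 (Tris, Tween 20), after 15 min RT preincubation with compounds; 15-min fluorescence change normalized to controls and Hill-fitted.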

[3] = molecular target: Estrogen receptor (Homo sapiens) (UniProt P03372); experiment: qHTS assay for small molecule antagonists of estrogen receptor alpha signaling (AID 588513; active means well fitted curve in the direction sought with a large enough effect in the signal ratio, with a control signal flat, not every such curve was filed as active; the % refers to the signal ratio; further: on the % scale 0 is the no-effect control and ±100 the full control effect)
Outline: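 ER-alpha-UAS-bla GripTite HEK 293 cells in 2% charcoal/dextran-treated FBS medium; compounds titrated (1:2, duplicate), then stimulated with 0.5 nM 17-beta-estradiol for 18 h at 37C. CCF4 beta-lactamase fluorescence; Hill-fit IC50 and efficacy.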

[4] = molecular target: Estrogen receptor (Homo sapiens) (UniProt P03372); experiment: qHTS assay for small molecule agonists of estrogen receptor alpha signaling (AID 588514; calls by dose curve;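 further: 0% = vehicle only and 100% = reference agonist; nearly all actives have a fitted effect of over 70% in size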)
Outline: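 ER-alpha-UAS-bla GripTite HEK293 cells, 5000/well in 2% charcoal/dextran-stripped FBS medium, treated with compound titrations 18 h at 37 C. CCF4 beta-lactamase read by fluorescence after 2 h RT; normalised to 20 nM 17-beta-estradiol (100%) and DMSO (0%), Hill fit for EC50 and efficacy.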

[5] = molecular target: Bile acid receptor (Homo sapiens) (UniProt Q96RI1); experiment: qHTS assay for small molecule antagonists of farnesoid X receptor signaling (AID 588526; calls by dose curve; further: on the % scale 0 is the no-effect control and ±100 the full control effect)
Outline: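 Antagonist mode: titrated compounds tested against chenodeoxycholic acid stimulation (normalized to 50 uM CDCA and DMSO) in GeneBLAzer HEK293T cells for 16 h. Beta-lactamase read by CCF4 fluorescence; IC50 from Hill fits.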

[6] = qHTS assay for small molecule antagonists of peroxisome proliferator-activated receptor delta signaling (AID 588535; active means well fitted inhibition curve with a large enough effect in the signal ratio, with a control signal flat, not every such curve was filed as active; the % refers to the signal ratio;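 on max response: cells co-treated with a PPAR-delta agonist as stimulator during compound exposure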); conditions: HEK293T PPARd-UAS-bla, beta-lactamase FRET ratio, 18 h; 460 nm channel
Outline: (§1)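 Antagonist-mode beta-lactamase reporter (GeneBLAzer PPAR-delta-UAS-bla) in HEK293T cells, 2% charcoal/dextran FBS, 4000 cells/well. Compound titrations, 18 h at 37 C; CCF4 ratio read, IC50 and efficacy from Hill fits.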

[7] = molecular target: Peroxisome proliferator-activated receptor delta (Homo sapiens) (UniProt Q03181); experiment: as above
Outline: as §1

[8] = molecular target: Vitamin D3 receptor (Homo sapiens) (UniProt P11473); experiment: qHTS assay for small molecule antagonists of vitamin D receptor signaling (AID 588541; calls by dose curve;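 further: receptor activated by calcitriol during compound treatment; series mostly up to about 77 µM; on the % scale 0 is the no-effect control and ±100 the full control effect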)
Outline: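 VDR-UAS-bla HEK293T cells in 2% charcoal-stripped FBS were stimulated with 1-alpha,25-dihydroxyvitamin D3 (3 nM final) plus compound for 16 h at 37 C. The beta-lactamase CCF4 readout was normalized to 50 nM agonist and DMSO, and Hill fits gave IC50.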

[9] = molecular target: Vitamin D3 receptor (Homo sapiens) (UniProt P11473); experiment: qHTS assay for small molecule agonists of vitamin D receptor signaling (AID 588543; calls by dose curve;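 further: 0% = DMSO basal and 100% = reference agonist control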)
Outline: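 VDR-UAS-bla HEK293T cells, 2000/well, 2% charcoal-stripped FBS; compound titration 16 h at 37 C; CCF4 beta-lactamase ratio read. Normalized to 50 nM 1-alpha,25-dihydroxyvitamin D3 (100%) and DMSO; Hill fit gives EC50, efficacy.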

[10] = qHTS assay for small molecule agonists of retinoid X receptor alpha signaling (AID 588544; calls by dose curve;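 on activation: 0% = DMSO basal wells and 100% = reference agonist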); conditions: HEK293T RXRa-UAS-bla, beta-lactamase reporter, 18 h; 530 nm emission
[11] = molecular target: Retinoic acid receptor RXR-alpha (Homo sapiens) (UniProt P19793); experiment: as above
[12] = molecular target: Thyroid hormone receptor beta (Homo sapiens) (UniProt P10828); experiment: qHTS assay for small molecule agonists of thyroid hormone receptor beta signaling (AID 588545; calls by dose curve)
Outline: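 Agonist activity was read as beta-lactamase CCF4 fluorescence (405 ex, 460/530 em), scaled between DMSO (0%) and 10 nM T3 (100%), then Hill-fitted for EC50 and efficacy. HEK 293 TR-UAS-bla cells in 2% charcoal/dextran FBS medium were exposed 18 h at 37 C.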

[13] = qHTS assay for small molecule antagonists of retinoid X receptor alpha signaling (AID 588546; active means well fitted inhibition curve with a large enough effect in the signal ratio, with a control signal flat, not every such curve was filed as active; the % refers to the signal ratio;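 further: cells stimulated with 9-cis-retinoic acid as agonist; on the % scale 0 is the no-effect control and ±100 the full control effect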); conditions: HEK293T RXRa-UAS-bla, beta-lactamase ratio, antagonist mode; measured here: W530 green channel, cytotoxicity proxy
Outline: (§2)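 Beta-lactamase reporter inhibition, read as CCF4 fluorescence ratio (ex 405, em 460/530 nm) after 2 h at RT. HEK293T UAS-bla cells, 2500/well, were stimulated with 9-cis-RA at 500 or 100 nM final alongside test compound for 18 h at 37 C.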

[14] = molecular target: Retinoic acid receptor RXR-alpha (Homo sapiens) (UniProt P19793); experiment: as above; conditions: HEK293T RXRa-UAS-bla, beta-lactamase ratio, antagonist mode
Outline: as §2

[15] = molecular target: Thyroid hormone receptor beta (Homo sapiens) (UniProt P10828); experiment: qHTS assay for small molecule antagonists of thyroid hormone receptor beta signaling (AID 588547; active means well fitted inhibition curve with a large enough effect in the signal ratio, with a control signal flat, not every such curve was filed as active; the % refers to the signal ratio); conditions: TR-UAS-bla HEK293, beta-lactamase ratio, antagonist mode, 18 h
Outline: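 TR-UAS-bla GripTite HEK293 cells in 2% charcoal/dextran FBS medium; compounds 0.59 nM to 92 uM with T3 at 0.4nM final, 18 h at 37 C. Beta-lactamase read by CCF4 fluorescence (460/530 nm); Hill fits gave IC50 and efficacy.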

[16] = qHTS assay for small molecule agonists of the antioxidant response element (ARE) signaling pathway (AID 651741; active means well fitted activation curve with a large enough effect in the signal ratio; the % refers to the signal ratio; further: % of control where 0% means no effect)
Outline: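 CellSensor ARE-bla HepG2 cells (2,000/well) carrying ARE-driven beta-lactamase, exposed 16 h at 37 C. LiveBLAzer B/G FRET substrate added for 2 h at room temperature; fluorescence intensity read.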

[17] = qHTS assay for small molecule activators of the p53 signaling pathway (AID 651743; active means well fitted activation curve with a large enough effect in the signal ratio, not every such curve was filed as active; the % refers to the signal ratio; further: series mostly up to about 92 µM; % of control where 0% means no effect); conditions: HCT-116 p53RE-bla, beta-lactamase FRET ratio, 16 h; stronger effect = higher value
Outline: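 p53RE-bla HCT-116 cells carrying a beta-lactamase reporter under p53 response elements were exposed to compounds for 16 hours at 37 C. Reporter activity read as fluorescence after 2 hours at room temperature with LiveBLAzer B/G FRET substrate.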

[18] = qHTS assay for small molecule activators of the nuclear factor-kappa B (NF-kB) signaling pathway (AID 651749; active means well fitted activation curve with a large enough effect in the signal ratio; the % refers to the signal ratio; further: series mostly up to about 77 µM; % of control where 0% means no effect); conditions: NF-kB-bla ME-180 cells, beta-lactamase FRET ratio, 16 h; stronger effect = higher value
Outline: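 NF-kB-bla ME-180 cells carrying a beta-lactamase reporter under an NF-kB response element, 2,000 cells/well, exposed to compound for 16 hr at 37C; FRET-based beta-lactamase fluorescence read-out of pathway activation.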

[19] = qHTS assay for environmental chemicals that activate the Aryl hydrocarbon Receptor (AhR) signaling pathway (AID 651777); conditions: 1A2-DRE human hepatoma cells, luciferase, 24 h; stronger effect = higher value; further: % of control where 0% means no effect; nearly all actives have a fitted effect of over 15% in size
Outline: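 Human hepatoma 1A2-DRE cells, stably carrying a dioxin response element and CYP1A2 promoter driving luciferase, were exposed to compounds for 24 hr at 37 C and 5% CO2. Luciferase signal was then read after 30 min One-Glo at room temperature.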

[20] = molecular target: Peroxisome proliferator-activated receptor alpha (Homo sapiens) (UniProt Q07869); experiment: qHTS assay for small molecule agonists of the peroxisome proliferator-activated receptor alpha (PPARalpha) signaling pathway (AID 651778); conditions: PathHunter PPARalpha complementation, chemiluminescence, 6 h; stronger effect = higher value; further: % of control where 0% means no effect
Outline: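 Enzyme-fragment complementation assay in which ligand-bound PPARalpha translocates and forms an active enzyme that generates chemiluminescence. Cells were plated overnight, exposed to compound for 6 hr at 37 C, and then given detection reagent for 60 min at room temperature.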

[21] = qHTS assay for small molecule agonists of the antioxidant response element (ARE) signaling pathway measured by Nrf2-dependant transcriptional activity (AID 720636; active means well fitted curve in the direction sought with a large enough effect in the repeat runs; an effect the other way counts as inactive or inconclusive; further: % of control where 0% means no effect)
Outline: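 ARE-luc HepG2 cells carrying an Nrf2-responsive luciferase reporter were plated in medium with 1% dialyzed FBS, left 6 hr at 37 C to attach, then exposed to compound for 16 hr. Luciferase luminescence was read after ONE-Glo addition.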

[22] = qHTS assay for cell viability of HEK293 cells (AID 743288); conditions: ATP luminescence (CellTiter-Glo), 18 h; max response: stronger effect = lower value; further: potency means the concentration at half of the fitted maximal effect; nearly all actives have a fitted effect of over 50% in size
Outline: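 Parental HEK293 cells, 2,000 per well, preincubated at least 5 h at 37 C, then exposed to compounds in DMSO for 18 h at 37 C. Viability by CellTiter-Glo ATP luminescence after 30 min at room temperature.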

[23] = qHTS assay for cell viability of the p53RE-bla HCT-116 cell line (AID 743292); further: potency means the concentration at half of the fitted maximal effect; nearly all actives have a fitted effect of over 55% in size
Outline: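 CellSensor p53RE-bla HCT-116 cells, 4,000/well, preincubated 5 h at 37 C, then exposed to compounds in DMSO for 16 h at 37 C. Viability read as CellTiter-Glo luminescence (intracellular ATP) after 30 min at room temperature.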

[24] = tested on: Zika virus NS2B-NS3 protease (linked); experiment: 384 well plate NINDS AMC confirmatory qHTS for Zika virus inhibitors (AID 1347163); further: potency means the concentration at half of the fitted maximal effect; nearly all actives have a fitted effect of over 50% in size
Outline: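 Linked NS2B-NS3 protease (final 5 nM, 30 nM or 60 nM) was preincubated with compounds (final up to 1 mM) for ~15 minutes. Ac-VKTGKR-AMC substrate (final 30 microM) then reacted for 25 minutes at room temperature in the dark. Fluorescence (ex 355/em 460 nm) was normalized to no-enzyme and no-inhibitor controls.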

[25] = tested on: Zika virus NS2B-NS3 protease (linked construct); experiment: 384 well plate NINDS Rhodamine confirmatory qHTS for Zika virus inhibitors (AID 1347164);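 further: fluorescence from protease cleavage of Ac-LKRR-rhodamine 110 substrate; potency means the concentration at half of the fitted maximal effect; nearly all actives have a fitted effect of over 65% in size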
Outline: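 Linked NS2B-NS3 protease (final 5, 30 or 60 nM) preincubated ~15 minutes with compounds, then 10 microM Ac-LKRR-Rhodamine 110 added. Fluorescence (485/538 nm) read after 25 minutes at room temperature, normalized to no-enzyme and no-inhibitor controls.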

[26] = molecular target: Nuclear receptor subfamily 1 group I member 2 (Rattus norvegicus) (UniProt Q9R1A7); experiment: qHTS assay for small molecule activators of the rat pregnane X receptor (rPXR) signaling pathway (AID 651751; call rule not given here; further: 0% is about no effect); conditions: rPXR reporter cells, luciferase (One-Glo), 24 h
[27] = qHTS assay for small molecule activators of the human pregnane X receptor (PXR) signaling pathway (AID 720659; call rule not given here; further: 0% is about no effect)

Estrogen receptor (Homo sapiens), sequence (P03372 whole entry, looked up): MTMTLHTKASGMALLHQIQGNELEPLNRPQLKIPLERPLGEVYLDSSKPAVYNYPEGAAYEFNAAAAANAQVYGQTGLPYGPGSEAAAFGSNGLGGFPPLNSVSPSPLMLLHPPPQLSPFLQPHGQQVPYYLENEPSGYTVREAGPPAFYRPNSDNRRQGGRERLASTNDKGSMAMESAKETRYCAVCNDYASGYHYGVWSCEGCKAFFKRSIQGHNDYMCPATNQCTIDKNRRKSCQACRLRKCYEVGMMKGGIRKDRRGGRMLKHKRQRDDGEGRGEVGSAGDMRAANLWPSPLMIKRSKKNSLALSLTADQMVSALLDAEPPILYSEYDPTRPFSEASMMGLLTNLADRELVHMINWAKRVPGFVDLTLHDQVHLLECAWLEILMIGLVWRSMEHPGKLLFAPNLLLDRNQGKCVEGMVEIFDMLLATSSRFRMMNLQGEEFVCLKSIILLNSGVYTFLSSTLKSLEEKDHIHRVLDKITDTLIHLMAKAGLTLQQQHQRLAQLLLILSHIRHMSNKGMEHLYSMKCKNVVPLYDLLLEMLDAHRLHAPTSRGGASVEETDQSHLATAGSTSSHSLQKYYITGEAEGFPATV
Furin (Homo sapiens), sequence (P09958 whole entry, looked up): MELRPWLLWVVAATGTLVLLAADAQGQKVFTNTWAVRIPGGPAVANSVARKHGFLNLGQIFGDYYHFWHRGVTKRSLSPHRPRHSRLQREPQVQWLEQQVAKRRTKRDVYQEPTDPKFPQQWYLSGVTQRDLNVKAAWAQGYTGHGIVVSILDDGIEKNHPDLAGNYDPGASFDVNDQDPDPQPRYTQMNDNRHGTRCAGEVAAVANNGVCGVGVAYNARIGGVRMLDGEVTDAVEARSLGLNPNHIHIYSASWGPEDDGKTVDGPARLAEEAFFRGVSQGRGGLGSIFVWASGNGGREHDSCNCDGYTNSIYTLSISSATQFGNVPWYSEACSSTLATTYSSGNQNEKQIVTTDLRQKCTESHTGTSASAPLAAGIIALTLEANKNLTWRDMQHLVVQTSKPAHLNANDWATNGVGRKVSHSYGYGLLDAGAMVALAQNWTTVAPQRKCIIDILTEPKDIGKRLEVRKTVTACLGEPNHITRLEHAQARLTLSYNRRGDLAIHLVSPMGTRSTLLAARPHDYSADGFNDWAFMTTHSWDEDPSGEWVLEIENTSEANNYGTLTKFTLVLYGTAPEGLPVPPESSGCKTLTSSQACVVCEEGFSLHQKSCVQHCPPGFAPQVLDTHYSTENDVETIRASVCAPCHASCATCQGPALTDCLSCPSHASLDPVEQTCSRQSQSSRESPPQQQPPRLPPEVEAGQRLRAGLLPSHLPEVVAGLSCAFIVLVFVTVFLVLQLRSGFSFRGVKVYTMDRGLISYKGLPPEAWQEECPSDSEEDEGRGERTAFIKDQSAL
Vitamin D3 receptor (Homo sapiens), sequence (P11473 whole entry, looked up): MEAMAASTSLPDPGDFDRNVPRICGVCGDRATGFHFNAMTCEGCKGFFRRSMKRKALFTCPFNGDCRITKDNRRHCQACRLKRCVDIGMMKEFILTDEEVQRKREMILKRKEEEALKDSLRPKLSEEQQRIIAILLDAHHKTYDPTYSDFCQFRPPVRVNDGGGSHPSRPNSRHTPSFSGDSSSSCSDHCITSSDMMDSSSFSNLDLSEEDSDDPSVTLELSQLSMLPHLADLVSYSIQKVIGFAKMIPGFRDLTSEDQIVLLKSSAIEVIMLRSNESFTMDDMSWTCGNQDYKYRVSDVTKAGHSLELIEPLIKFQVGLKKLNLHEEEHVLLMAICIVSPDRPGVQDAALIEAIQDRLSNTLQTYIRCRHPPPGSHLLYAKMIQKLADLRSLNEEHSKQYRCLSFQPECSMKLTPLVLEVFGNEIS
Thyroid hormone receptor beta (Homo sapiens), sequence (P10828 whole entry, looked up): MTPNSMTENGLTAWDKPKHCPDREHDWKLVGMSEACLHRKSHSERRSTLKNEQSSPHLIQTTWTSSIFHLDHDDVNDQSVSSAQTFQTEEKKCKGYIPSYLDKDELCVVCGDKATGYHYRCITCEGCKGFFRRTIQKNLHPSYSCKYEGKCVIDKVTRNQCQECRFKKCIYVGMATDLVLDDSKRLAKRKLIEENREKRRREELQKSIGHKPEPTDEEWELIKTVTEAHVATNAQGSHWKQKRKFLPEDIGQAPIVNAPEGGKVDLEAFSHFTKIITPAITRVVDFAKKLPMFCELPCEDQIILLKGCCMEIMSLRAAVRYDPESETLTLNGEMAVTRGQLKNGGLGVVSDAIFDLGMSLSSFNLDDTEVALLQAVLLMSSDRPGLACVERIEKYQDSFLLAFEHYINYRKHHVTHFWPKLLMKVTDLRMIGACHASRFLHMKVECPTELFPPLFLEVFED
Retinoic acid receptor RXR-alpha (Homo sapiens), sequence (P19793 whole entry, looked up): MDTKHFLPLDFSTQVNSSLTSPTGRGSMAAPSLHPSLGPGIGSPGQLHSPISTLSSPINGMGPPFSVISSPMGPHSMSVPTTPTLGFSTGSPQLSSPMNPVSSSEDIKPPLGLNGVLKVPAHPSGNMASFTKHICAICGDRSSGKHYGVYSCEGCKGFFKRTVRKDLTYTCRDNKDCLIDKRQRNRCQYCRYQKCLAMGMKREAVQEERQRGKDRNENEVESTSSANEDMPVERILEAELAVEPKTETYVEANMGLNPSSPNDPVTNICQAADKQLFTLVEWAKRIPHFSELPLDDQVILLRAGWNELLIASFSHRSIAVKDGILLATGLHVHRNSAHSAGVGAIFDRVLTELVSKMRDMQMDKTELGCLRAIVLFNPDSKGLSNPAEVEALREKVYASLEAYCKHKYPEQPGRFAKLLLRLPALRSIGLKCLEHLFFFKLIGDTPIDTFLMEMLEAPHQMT
Peroxisome proliferator-activated receptor delta (Homo sapiens), sequence (Q03181 whole entry, looked up): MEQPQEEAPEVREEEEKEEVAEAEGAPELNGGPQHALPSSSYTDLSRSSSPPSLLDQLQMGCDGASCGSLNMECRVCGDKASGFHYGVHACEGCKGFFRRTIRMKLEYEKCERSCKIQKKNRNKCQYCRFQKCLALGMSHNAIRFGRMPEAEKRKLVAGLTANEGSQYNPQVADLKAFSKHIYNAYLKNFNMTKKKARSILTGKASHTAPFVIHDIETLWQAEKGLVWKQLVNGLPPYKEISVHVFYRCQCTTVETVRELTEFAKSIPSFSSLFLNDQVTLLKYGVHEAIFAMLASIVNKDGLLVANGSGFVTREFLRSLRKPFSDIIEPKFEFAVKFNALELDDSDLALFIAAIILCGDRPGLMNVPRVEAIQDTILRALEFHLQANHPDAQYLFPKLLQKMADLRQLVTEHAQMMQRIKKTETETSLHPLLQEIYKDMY
Peroxisome proliferator-activated receptor alpha (Homo sapiens), sequence (Q07869 whole entry, looked up, the tested form may be a part): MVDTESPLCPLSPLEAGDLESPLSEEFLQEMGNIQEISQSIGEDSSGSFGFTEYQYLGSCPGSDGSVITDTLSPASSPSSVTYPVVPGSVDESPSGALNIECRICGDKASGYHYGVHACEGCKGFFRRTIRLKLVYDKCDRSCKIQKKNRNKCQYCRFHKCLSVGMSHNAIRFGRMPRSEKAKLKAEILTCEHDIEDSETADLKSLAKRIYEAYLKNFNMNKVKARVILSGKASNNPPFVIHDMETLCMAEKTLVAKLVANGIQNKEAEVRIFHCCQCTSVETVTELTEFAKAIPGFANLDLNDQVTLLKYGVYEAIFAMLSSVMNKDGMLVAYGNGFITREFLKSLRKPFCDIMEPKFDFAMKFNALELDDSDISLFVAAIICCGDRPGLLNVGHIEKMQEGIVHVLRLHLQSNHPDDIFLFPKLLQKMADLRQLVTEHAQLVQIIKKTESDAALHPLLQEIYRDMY
Nuclear receptor subfamily 1 group I member 2 (Rattus norvegicus), sequence (Q9R1A7 whole entry, looked up): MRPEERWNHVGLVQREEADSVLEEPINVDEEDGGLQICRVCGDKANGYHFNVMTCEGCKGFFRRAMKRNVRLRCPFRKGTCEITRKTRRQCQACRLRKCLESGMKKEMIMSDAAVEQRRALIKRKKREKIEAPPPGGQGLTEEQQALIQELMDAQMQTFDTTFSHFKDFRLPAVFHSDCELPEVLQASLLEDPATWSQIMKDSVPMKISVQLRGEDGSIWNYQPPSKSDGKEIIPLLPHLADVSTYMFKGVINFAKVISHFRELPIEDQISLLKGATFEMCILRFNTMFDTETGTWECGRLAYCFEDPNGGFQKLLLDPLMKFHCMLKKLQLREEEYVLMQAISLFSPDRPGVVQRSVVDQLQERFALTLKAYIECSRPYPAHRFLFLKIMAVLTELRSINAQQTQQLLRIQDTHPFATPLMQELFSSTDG
Bile acid receptor (Homo sapiens), sequence (Q96RI1 whole entry, looked up): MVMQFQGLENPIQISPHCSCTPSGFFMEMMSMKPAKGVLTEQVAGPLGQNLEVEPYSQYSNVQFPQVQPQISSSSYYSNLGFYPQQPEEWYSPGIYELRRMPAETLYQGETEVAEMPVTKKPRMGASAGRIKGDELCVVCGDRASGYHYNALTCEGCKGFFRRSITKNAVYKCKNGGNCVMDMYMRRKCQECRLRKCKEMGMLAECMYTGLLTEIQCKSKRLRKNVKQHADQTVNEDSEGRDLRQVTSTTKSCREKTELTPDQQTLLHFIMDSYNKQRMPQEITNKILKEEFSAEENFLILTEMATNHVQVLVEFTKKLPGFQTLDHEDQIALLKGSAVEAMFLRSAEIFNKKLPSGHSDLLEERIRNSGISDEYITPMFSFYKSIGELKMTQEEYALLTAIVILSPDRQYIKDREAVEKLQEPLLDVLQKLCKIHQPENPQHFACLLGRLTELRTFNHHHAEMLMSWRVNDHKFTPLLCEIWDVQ

Cc1ccc(-c2nnc(Nc3ccc(O)cc3)c3ccccc23)cc1S(=O)(=O)NCc1nc2ccccc2[nH]1
inactive: Potency (Furin (Homo sapiens)) | Potency [1] | Potency [2]

CCN(Cc1cccc(S(=O)(=O)O)c1)c1ccc(C(=C2C=CC(=[N+](CC)Cc3cccc(S(=O)(=O)O)c3)C=C2)c2ccccc2S(=O)(=O)[O-])cc1
inactive: Potency [3] | outcome [4] | outcome [5] | outcome [7] | Potency [8] | outcome [9] | outcome [11] | outcome [12] | max response [14] 8.56% | activity change % (negative = inhibition) [15] -4.53% | Potency [16] | activation [17] 1.38% | activation [18] 1.84% | activation [19] -6.97% | max response [20] -9.68% | outcome [21] | Potency (Furin (Homo sapiens)) | max response [26] -11% | outcome [27]
-15.8%: max response [6]
active: Potency [22] 35.5 µM | Potency [23] 31.6 µM | Potency [1] 3.55 µM | Potency [2] 3.55 µM | Potency [24] 200 µM | Potency [25] 14.1 µM
-12.5%: max response [13]
-7.12%: max response [10]
